# Test results reported in PubChem BioAssay AID1259420 (Broad Institute, 2018).
# The campaign covered roughly 1,000 compounds. About 250 (25%) were called active. Not shown: some 31% with an inconclusive outcome. No rule for the calls is given here. Only a sample is shown. Entries with a potency or affinity are not part of this list.
# Assay: compound activity on host-cell Toxoplasma growth – dose response (AID 1259420);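 also: host cells were HeLa; final incubation lasted 72 hours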
# Conditions: Toxoplasma gondii growth in host cells, no IFN-gamma; at 19.5 µM unless noted
row,Structure (SMILES),max activity
1,CCC(=O)N1CC[C@@H]2[C@H]1c1cc(C#Cc3ccccc3F)ccc1N[C@@H]2CO,-12.6% (inactive)
2,O=S(=O)(c1cccc(F)c1)N1CC[C@@H]2[C@H]1c1cc(Br)ccc1N[C@@H]2CO,7.04% (inactive)
3,Cc1cccc(S(=O)(=O)N2CC[C@@H]3[C@@H](CO)Nc4ccc(-c5ccccc5F)cc4[C@@H]32)c1,-19% [at 0.6 µM] (inactive)
4,COc1ccccc1-c1ccc2c(c1)[C@H]1[C@H](CCN1S(=O)(=O)c1ccc(C)cc1)[C@@H](CO)N2,21.4% (inactive)
5,COc1ccccc1-c1ccc2c(c1)[C@H]1[C@H](CCN1Cc1ccccc1F)[C@@H](CO)N2,20.2% (inactive)
6,COC[C@]12CCC[C@@H]1CN(S(=O)(=O)c1cccc(OC)c1)C2,17.2% (inactive)
7,CN(C)CCN1CCC2(CCCN(C(=O)C3CCOC3)C2)C1=O (stereo not given),31.3% (inactive)
8,COCC1CN(C(=O)c2ccccc2F)Cc2cnn(CC3CC3)c21 (stereo not given),-15.3% [at 10 µM] (inactive)
9,Cc1ccccc1-c1ccc([C@@H]2[C@@H](CO)N3C(=O)CN(C(=O)c4ccncc4)C[C@@H]23)cc1,15% [at 0.16 µM] (inactive)
10,COc1ccccc1S(=O)(=O)N1CC[C@H]2[C@H](CO)Nc3ccc(-c4ccc(C#N)cc4)cc3[C@H]21,19% [at 21 µM] (inactive)
11,c1cc(-c2nccn2CCn2ccnc2)ccn1,7.6% [at 0.16 µM] (inactive)
12,O=C(Nc1ccccc1)c1ncn2c1CN(CC1CC1)S(=O)(=O)c1ccccc1-2,-5.31% [at 1.2 µM] (inactive)
13,O=C(NCc1ccccc1)c1cc(-c2cnc(N3CCCC3)nc2)cn1CC1CC1,-17.4% [at 10 µM] (inactive)
14,COc1ccccc1C#Cc1ccc([C@H]2[C@@H](CO)N3CCCCN(C(=O)C4CCC4)C[C@H]23)cc1,11% [at 0.16 µM] (inactive)
15,CC(C)COC1CC2(CCN(C(=O)c3cccn3C)CC2)C1,9.82% [at 0.3 µM] (inactive)
16,CN(C)CCOCC12CCCOC1CCN(C(=O)c1cccn1C)C2 (stereo not given),-18.9% [at 5 µM] (inactive)
17,CC(C)C#Cc1ccc([C@@H]2[C@@H](CO)N3C(=O)CN(C(=O)NC4CCCC4)C[C@H]23)cc1,-5.34% (inactive)
18,COCC(=O)N1CC(=O)N2[C@H](CO)[C@H](c3ccc(C#CC4CC4)cc3)[C@@H]2C1,-9.08% [at 5 µM] (inactive)
19,COc1ccc(-c2ccc([C@@H]3[C@@H](CO)N4C(=O)CN(C(=O)C5CC5)C[C@@H]34)cc2)cc1,19.5% [at 21 µM] (inactive)
20,CN1CCCN(CC2(O)CCNC2)CC1 (stereo not given),11.3% [at 0.08 µM] (inactive)
